Several values for one entry are separate records, joined by “and”; a condition that tells them apart may be missing. Equal values may be shown once. Results filed as inconclusive are left out. Entries that show only a call come without a potency. Some structures have more than one record in an assay (separate samples or runs), and their calls can disagree. Activity calls are given as the source filed them. The call rests on the fitted dose curve; in most records, active means well fitted inhibition curve with a large enough effect in the repeat runs; inconclusive means weak or mixed curves; inactive means flat fitted curve, though single readings scatter.
Potency means the concentration at half of the fitted maximal effect.

This assay in a line: qHTS assay to identify small molecule HDAC inhibitors (AID 1259364). Further: nearly all actives have a fitted effect of over 45% in size. The settings on record: HCT-116 HDAC-Glo I/II luminescence, 2 h; series mostly up to 92.4 µM. An excerpt:
U.S. Tox21 Program National Center for Advancing Translational Sciences [NCATS] NIH Chemical Genomics Center [NCGC] U.S. Environmental Protection Agency [EPA] National Institutes of Environmental Health Sciences [NIEHS] National Toxicology Program [NTP] U.S. Food and Drug Administration [FDA] Tox21 Assay Overview: Histone deacetylases (HDACs) are a group of epigenetic enzymes that regulate gene expression by histone deacetylation. HDACs are capable of introducing epigenetic modifications and such aberrations contribute to the onset and progression of several human diseases, thus making HDACs a popular therapeutic target. For identifying endogenous class I/II HDAC inhibitors a homogenous, luminogenic HDAC I/II cell based assay was used to measure the relative activity of class I and II HDACs from cells. Wild type HCT-116 cells were used to screen Tox21 libraries for identifying class I/II HDAC inhibitors.
Tox21 Assay Protocol Summary: HCT-116 cells were dispensed at 1,500 per well in 5uL of culture medium into white solid bottom 1536-well plates (Greiner Bio-One, Monroe, NC) using a Multidrop Combi (Thermo Scientific, Waltham, MA) dispenser. The assay plates were incubated at 37 C and 5% CO2 for an overnight, and then 23nL of compounds dissolved in DMSO and positive control were transferred using a Pintool station (Wako, San Diego, CA). The assay plates were incubated at 37C and 5% CO2 for 2hr. After compound treatment, 4uL of HDAC-Glo reagent (Promega Corporation, Madison, WI) was added to each well of the assay plates using Flying Reagent Dispenser (FRD, Aurora Discovery, San Diego, CA) and incubated the assay plates at room temperature for 30min. The luminescence signal was quantified using a ViewLux plate reader (Perkin Elmer, Shelton, CT).
Background: In qHTS, concentration-response curves come from the screen itself.
As to `O=C(Nc1ccc(Br)cc1)c1cc(Br)cc(Br)c1O`, the Potency is 6.83 µM (active) and 6.11 µM (active) and 6.68 µM (active). For `CCCCNC(=O)n1c(NC(=O)OC)nc2ccccc21`, the Potency is 21.6 µM (active) and 19.3 µM (active).

On to `C1=Cc2cccc3cccc1c23`, for which the Potency entry was “inactive”.

As for `Nc1ccc(-c2ccc(N)c(N)c2)cc1N`, the Potency was 54.3 µM (active). In the case of `CC1(C)C(C=C(Cl)Cl)C1C(=O)OC(C#N)c1cccc(Oc2ccccc2)c1` (stereo not given) it was “inactive”; in that of `O=[N+]([O-])c1ccc(O)c([N+](=O)[O-])c1`, 30.8 µM (active) and 27.3 µM (active).

With `COC(=O)c1sccc1S(=O)(=O)NC(=O)Nc1nc(C)nc(OC)n1`, the Potency entry was “inactive”. In the case of `NNC(=S)NN` it was “inactive”; in that of `CC(C)Oc1cc(-n2nc(C(C)(C)C)oc2=O)c(Cl)cc1Cl`, “inactive”; in that of `COP(=O)(OC)OC`, “inactive”. The entry for `Cc1ccc(OP(=O)(Oc2ccc(C)cc2)Oc2ccc(C)cc2)cc1` is “inactive”; for `CCCCCCCCC(=O)NCc1ccc(O)c(OC)c1` it is “inactive”. In the case of `CCc1cccc(CC)c1N(COC)C(=O)CCl` it was “inactive”. For the compound `Nc1cccnc1`, the Potency entry is “inactive”.

Turning to `NC(=S)Nc1ccccc1`, the Potency entry was “inactive”. In the case of `CCC(CC)Nc1c([N+](=O)[O-])cc(C)c(C)c1[N+](=O)[O-]`, the Potency result was “inactive”. The entry for `CCCCC(CC)COC(=O)c1ccc(C(=O)OCC(CC)CCCC)c(C(=O)OCC(CC)CCCC)c1` (stereo not given) is “inactive”. The entry for `CC(C)(C)c1ccccc1O` is “inactive”; for `C#C[C@]1(O)CC[C@H]2[C@@H]3CCC4=CC(=O)CC[C@]4(C)[C@H]3CC[C@@]21C` it is “inactive”. The entry for `C[C@]12CCC(=O)C[C@@H]1CC[C@@H]1[C@@H]2CC[C@]2(C)[C@@H](O)CC[C@@H]12` is “inactive”. Turning to `Oc1cc(Cl)ccc1Oc1ccc(Cl)cc1Cl`, the Potency result was “inactive”. Consider `CN(C)c1ccc(C(=O)c2ccc(N(C)C)cc2)cc1`, for which the Potency entry was “inactive and 48.6 µM (active)”. In the case of `COc1ccc(C(CN(C)C)C2(O)CCCCC2)cc1` (stereo not given) it was “inactive”; in that of `Cc1cc(C)cc(C)c1`, “inactive”. Turning to `Cc1cc(Cl)ccc1OCCCC(=O)O`, the Potency entry was “inactive”. As to `CCCCOCCOP(=O)(OCCOCCCC)OCCOCCCC`, the Potency entry is “inactive”. In the case of `C=CC(=O)OCCO` it was “inactive”; in that of `Nc1ccc(Cl)cc1N`, 19.3 µM (active); in that of `CC(C)C(=O)OCC(C)(C)C(OC(=O)C(C)C)C(C)C` (stereo not given), “inactive”. In the case of `C=CCc1ccc(OC)cc1`, the Potency result was “inactive”.

Take `CNC(=O)N(C)c1nnc(C(C)(C)C)s1`: the Potency is 27.3 µM (active). For `CCC(C)(c1ccc(O)cc1)c1ccc(O)cc1`, the Potency result was “inactive”. In the case of `C[C@]12CCC(=O)C(O)=C1CC[C@@H]1[C@@H]2CC[C@]2(C)C(=O)CC[C@@H]12` it was “inactive”. In the case of `Oc1c(Cl)c(Cl)c(Cl)c(Cl)c1Cl` it was “inactive”. With `Oc1cc(Cl)c(Cl)cc1Cl`, the Potency result is “inactive”.

On to `CCN(CC)C(=O)/C(Cl)=C(\C)OP(=O)(OC)OC`, for which the Potency result was “inactive”.

In the case of `CC(C)c1ccc(CO)cc1`, the Potency result is “inactive”. The entry for `CCOCN(C(=O)CCl)c1c(C)cccc1CC` is “inactive”. Turning to `O=C(NC(=O)c1c(F)cccc1F)Nc1ccc(Cl)cc1`, the Potency entry was “inactive”. Turning to `O=C1C=CC(=O)C=C1`, the Potency result is “inactive”.

Source of the values: PubChem BioAssay (Tox21).
